A selection: hits, their analogues and other compounds. The true share with any hit is near 2.5%.
MCL1 BIM primary: disrupts human MCL1 binding to BIM-BH3 peptide; GST-MCL1 / FITC-Bim-BH3 fluorescence polarization; inhibition, % at 10.9 µM; actives 0.68% (n = 320,000); AID 2057;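 active means inhibition above the mean inhibition of all tested compounds plus 3 SD, set per campaign, cut at about 40% in these data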;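 further: 0% = DMSO wells and 100% = unlabeled Bim-BH3 peptide control; higher means more loss of mP so more displacement of Bim peptide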
Mcl1 Bid PPI: Mcl-1/Bid interaction inhibition. Q07820. actives 0.97% (n = 220,000). TR-FRET Mcl-1/Bid-Dy647 peptide binding, 1536-well. AID 1021. inhibition, % at 21.7 µM;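 active means compounds that cut the binding signal by more than half at the single screening dose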;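 further: His-tagged Mcl-1 with europium anti-His antibody binding Bid BH3 peptide; 0% = Mcl-1 plus peptide wells and 100% = peptide-only wells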
14-3-3 Bad inh: disrupts binding of bovine 14-3-3 zeta to phospho-Bad peptide; TR-FRET 14-3-3zeta/Dy647-pBad peptide displacement, 1 h; P63103; inhibition, % at 21.7 µM; actives 0.71% (n = 220,000);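 active means inhibition above about 70%, limit read from the data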;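 further: 0% = full 14-3-3 plus peptide FRET controls and 100% = background without 14-3-3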
Target sequence (P63103 whole entry, looked up): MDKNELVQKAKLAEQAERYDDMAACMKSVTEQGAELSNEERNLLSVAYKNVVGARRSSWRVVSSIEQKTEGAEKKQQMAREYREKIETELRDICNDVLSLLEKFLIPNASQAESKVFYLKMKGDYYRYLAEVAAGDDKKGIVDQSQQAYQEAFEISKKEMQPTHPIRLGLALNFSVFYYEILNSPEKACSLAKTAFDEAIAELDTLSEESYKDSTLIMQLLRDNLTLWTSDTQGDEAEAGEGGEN
Mcl-1 Bim block: inhibitors of Bim-Mcl-1 interaction, human; Q07820; Bead-based flow cytometry, Bim peptide-Mcl-1 binding; inhibition, % at 10 µM; actives 0.1% (n = 190,000); in the data active means inhibition above about 40%;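 further: 0% = no compound tracer wells and 100% = peptide blocker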
Mcl1 Noxa PPI: Mcl-1/Noxa interaction inhibition; Q07820; AID 1022; inhibition, % at 21.7 µM; actives 1.5% (n = 220,000); TR-FRET Mcl-1/Noxa peptide binding, 2 h;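 active means compounds that cut the protein-peptide binding signal by more than 50% relative to plate controls in a single-dose test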;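 further: His-tagged Mcl-1 with rhodamine Noxa BH3 peptide and terbium anti-His antibody; 0% = Mcl-1 plus Noxa peptide wells and 100% = peptide-only wells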
BCLXL inh confirm: Bcl-xL (human) inhibition, MCL1 counter-screen confirmation; AID 2166; actives 54% (n = 1,700); shares compounds with MCL1 BIM primary; inhibition, % at 10.9 µM; GST-Bcl-xL / FITC-Bim BH3 peptide FP binding;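 active means inhibition above a cutoff equal to the mean inhibition of all tested compounds plus 3 SD, cut at about 30% in these data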;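 further: 0% = DMSO wells and 100% = unlabeled Bim BH3 control peptide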
MCL1 inh confirm: confirmation of human MCL1 and BIM-BH3 interaction inhibitors; shares compounds with MCL1 BIM primary; GST-MCL1 / FITC-Bim-BH3 fluorescence polarization; inhibition, % at 10.9 µM; actives 61% (n = 1,700);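 active means inhibition above the average of all tested compounds plus 3 SD, cut at about 40% in these data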;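 further: 0% = DMSO wells and 100% = unlabeled Bim-BH3 control peptide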
Starred values were filed as active, the others as inactive; / = no result given.

SMILES	MCL1 BIM primary	Mcl1 Bid PPI	14-3-3 Bad inh	Mcl-1 Bim block	Mcl1 Noxa PPI	BCLXL inh confirm	MCL1 inh confirm
CC(=O)Nc1nc2cccc([N+](=O)[O-])c2s1	-1	-9	-2	0	20	/	/
Cc1oc2cc(O)ccc2c(=O)c1-c1ccccc1	9	-12	14	0	6	/	/
Cc1ccc(S(=O)(=O)NNC(=O)c2ccccc2O)cc1	44*	-46	-13	-1	30	12	29
COc1ccc(C2C(C(=O)c3cccs3)=C(O)C(=O)N2c2nncs2)cc1 (configuration not stated)	161*	-8	47	4	10	144*	165*
Cc1ccc(-c2csc3ncn(CC#N)c(=O)c23)cc1C	59*	/	/	/	/	17	41*
CCOc1ccc2c(c1)C(C)=CC(C)(C)N2C(=O)Nc1ccccc1F	9	-70	-26	-6	26	/	/
CN1CCN(C(c2ccc(Cl)cc2)c2cc(Cl)c3cccnc3c2O)CC1 (configuration not stated)	43*	/	/	/	/	36*	95*
Cc1ccc(C)c(S(=O)(=O)C(C#N)c2nc3ccccc3nc2N2CCCC2)c1 (configuration not stated)	78*	-16	22	-5	42	22	12
O=C(Cc1cnn(-c2ccccc2)c1)c1ccc(O)c(O)c1O	64*	-1	-1	-2	39	14	40
CC(C)(C)C(=O)Cn1ncc(Cl)c(Cl)c1=O	/	4	4	-1	3	/	/
COc1cc(/C=N/NC(=S)Nc2cccc(C(=O)O)c2)ccc1O	3	-60	0	1	13	/	/
COc1ccc(/C=C(\C#N)C(=O)NCc2ccccc2)cc1O	-2	/	/	/	/	/	/
CCNc1ccc(Br)cc(C(=O)/C=C/c2ccc3c(c2)OCO3)c1=O	47*	-29	50	11	94*	-26	-45
CC1CC(Nc2ccccc2N)=CC(=O)O1 (configuration not stated)	8	-62	-5	1	-1	/	/
O=C1CSc2ccc(S(=O)(=O)NCc3ccccc3Cl)cc2N1	4	/	/	/	/	/	/

Source: PubChem BioAssay
